In PubChem BioAssay AID651692 (Broad Institute, 2012) one finds outcome data, which are given here for 40 molecules.

The structures appear in SMILES notation. Results with a measured potency or affinity are listed apart. Active and inactive are the calls of the source.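 Rule for the calls: active = fitted half-maximal concentration for loss of cell signal no higher than twice the top valid tested concentration; inconclusive = flat curve at 30 to 70% inhibition, or poor fit; inactive = flat within 30%, signal rise, or potency above limit.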

A short description of the assay: MDA-MB-231 cell growth inhibition, dose response, cytotoxicity control for RAD54 inhibitor project, CellTiter-Glo luminescence, cherry-pick (AID 651692).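 Note: more negative values mean stronger loss of viable cell signal.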 The conditions noted are these: MDA-MB-231 viability, 24 h; series mostly up to 26 µM.
As to `CC(=O)Nc1cc(-c2ccc(N3CCN(C)CC3)cc2)cn2c(-c3ccc(S(C)(=O)=O)cc3)cnc12`, the call was inactive.

In the case of `COc1ccc(N2C(=O)CSC23CCCCC3)cc1`, the outcome was inactive.

Consider `COc1ccc(-c2cc3nc(NCCCN(C)C)n(C)c(=O)c3s2)cc1OC`, for which the result was inactive.

Take `CCOC(=O)c1cnc2c(CC)cccc2c1NCCCN1CCOCC1`: the result was inactive.

As to `CN(C)CCCNc1nc2cc(-c3ccc(F)cc3)sc2c(=O)n1C`, the molecule was called inactive.

With `CN(C)CCCNc1ncnc2sc(-c3ccccc3)cc12`, the call was inactive.

For the molecule `Cc1cccn2c(=O)c3cc(C(=O)NCCN4CCOCC4)c(=N)n(CCCN4CCOCC4)c3nc12`, the result was inactive.

Regarding `COC(=O)C1=C(C)Nc2nc3ccccc3n2C1c1ccccc1F` (stereo not given), the call was inactive.

In the case of `COc1ccc(CCNC(=O)c2cc3c(=O)n4cccc(C)c4nc3n(CCCN3CCOCC3)c2=N)cc1`, the molecule was called inactive.

As for `Cc1c(-c2cc(Br)ccc2O)nc2cc3c(cc2c1C)OCO3`, the outcome was inactive.

Take `COc1ccc(Cc2c(-c3ccc(OC)c(OC)c3)nc3c(C)cc(Br)cn23)c(C)c1`: the molecule was classed as inactive.

In the case of `COc1cc(-c2cnc3c(NC=O)cc(-c4cccc(C(=O)NCCN(C)C)c4)cn23)cc(OC)c1OC`, the call was inactive.

For the molecule `CN1CCN(CCCNC(=O)c2cc3c(-c4ccc(Cl)cc4)nn(C)c3s2)CC1`, the molecule was classed as inactive.

Take `O=C(Nc1ccc2c(c1)OCO2)c1cc(-c2ccncc2)nc2ccccc12`: the molecule was called inactive.

In the case of `Cc1cccn2c(=O)c3cc(C(=O)NC4CCCC4)c(=N)n(CCCN4CCOCC4)c3nc12`, the result was inactive.

Consider `CN(C)CCCN(C(=O)CCOc1ccccc1)c1nc2ccc(F)cc2s1`, for which the molecule was classed as inactive.

Regarding `CNC(C)C#Cc1ccc2oc3cccc(OC)c3c(=O)c2c1` (stereo not given), the molecule was called inactive.

As to `Cc1cccc(-c2cc(N3CCCN(C)CC3)n3nccc3n2)c1`, the molecule was called inactive.

`Cn1c2ccc(F)cc2c2ncn(CCCN(CCO)CCO)c(=O)c21`: the outcome was inactive.

Turning to `Cc1cccn2c(=O)c3cc(C(=O)NCCN4CCOCC4)c(=N)n(CCN4CCOCC4)c3nc12`, the call was inactive.

As to `Cc1ccc2nc(C)cc(Nc3ccc4c(c3)OCCO4)c2c1`, the outcome was inactive.

`CN(C)CCN(C(=O)CN1C(=O)c2ccccc2C1=O)c1nc2cc3c(cc2s1)OCCO3`: the outcome was inactive.

For the molecule `CCCN(CCC)CCCNC(=O)c1cc2c(=O)n(C)c3ccccc3c2n1C`, the molecule was called inactive.

With `CCOC(=O)c1c(C)n(C)c2ccc(OCC(O)CN3CCC(C)CC3)cc12` (stereo not given), the molecule was called inactive.

Take `CCc1nc(Nc2ccncc2)c2oc3ccccc3c2n1`: the outcome was inactive.

As for `CCCCN(CC)CCCNC(=O)c1cc2c(=O)n(C)c3ccccc3c2n1C`, the call was inactive.

On to `O=C(Nc1cccc(Cl)c1)c1cc(S(=O)(=O)N2CCOCC2)cs1`, for which the molecule was called inactive.

For the molecule `CCCN1CCN(C(=S)Nc2ccc3nc(N4CCN(CC)CC4)cc(C)c3c2)CC1`, the result was inactive.

As to `CCCCN(CC)CCCNC(=O)c1cc2c(-c3ccc(OC)c(OC)c3)nn(C)c2s1`, the molecule was classed as inactive.

Regarding `COc1ccc(OC)c(Nc2nc(NCCCN(C)C)nc(N)c2[N+](=O)[O-])c1`, the call was inactive.

Take `CN1CCN(c2nc(-c3ccncc3)nc3ccccc23)CC1`: the molecule was called inactive.

`CC1CCN(CCCNC(=O)c2cc3c(Cl)nc4ccccc4c3s2)CC1`: the call was inactive.

Turning to `COc1cc2sc3cc(NCC[C@@H]4CCCN4C)ccc3c(=O)c2cc1OC`, the result was inactive.

For `CCN(CC)CCCNc1nc2cc(OC)c(OC)cc2c2nc(-c3cccnc3)nn12`, the molecule was called inactive.

Take `CCCC(c1nnnn1Cc1ccc(OC)cc1)N1CCN(c2ccccc2)CC1` (stereo not given): the outcome was inactive.

For `c1ccc(CNc2c3ccccc3nc3ccccc23)cc1`, the call was inactive.

On to `CN1CCN(CC(=O)Nc2nc(-c3c[nH]c4ccccc34)cs2)CC1`, for which the result was inactive.

As to `COc1cccc2c1-c1c(O)cccc1C2=O`, the outcome was inactive.

Take `CCOC(=O)c1c(NC(=O)c2ccc(S(=O)(=O)N3CCOCC3)cc2)sc2c1CCN(C(C)C)C2`: the call was inactive.

With `OCCN1CCN(c2ncnc3c2sc2nc(N4CCOCC4)c4c(c23)CCC4)CC1`, the molecule was classed as inactive.
